What was measured:
Experiment in all cases: PBM binding z-score (relative to random genomic background probes); higher = stronger binding; sequences stand for … in GC…GCGATTGACAGCGTAGAATGAAGG
[1] = test system: PPARg:RXRa DBDmut IVT, anti-RXR (DBD mutation: RXRa K156A/R161A, NR concentration 270 nM, RXRa partner concentration 90 nM)
Outline: (§1)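 Binding buffer was PBS pH 7.4 with 2% milk, 0.02% Triton X-100, 1 mM DTT, 0.2 mg/mL BSA and 0.4 mg/ml salmon testes DNA. In it, ligand-free nuclear receptor dimers were incubated 1 h on custom Agilent 4×180K protein-binding microarrays carrying double-stranded probes. Antibodies against each partner (one per run) detected binding, and z-scores were calculated against random background probes after regression normalization of scanned fluorescence.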

[2] = test system: PPARg:RXRa IVT, anti-PPARg (NR concentration 270 nM, RXRa partner concentration 90 nM)
Outline: as §1

[3] = test system: PPARg DBDmut:RXRa IVT, anti-PPARg (DBD mutation: PPARg1 K132A/R137A, NR concentration 270 nM, RXRa partner concentration 90 nM)
Outline: as §1

[4] = test system: PPARg DBDmut IVT, anti-PPARg (DBD mutation: PPARg1 K132A/R137A, NR concentration 270 nM)
Outline: as §1

[5] = test system: PPARg homodimer (NR concentration 180 nM)
Outline: as §1

[6] = test system: PXR:RXRa (NR concentration 270 nM, RXRa partner concentration 90 nM)
Outline: as §1

[7] = test system: PXR homodimer (NR concentration 270 nM)
Outline: as §1

[8] = test system: RARa:RXR (NR concentration 270 nM, RXRa partner concentration 90 nM)
Outline: as §1

[9] = test system: RARa homodimer (NR concentration 270 nM)
Outline: as §1

[10] = test system: RARb:RXRa (NR concentration 270 nM, RXRa partner concentration 90 nM)
Outline: as §1

[11] = test system: RARb homodimer (NR concentration 270 nM)
Outline: as §1

[12] = test system: RARg:RXRa (NR concentration 270 nM, RXRa partner concentration 90 nM)
Outline: as §1

[13] = test system: RARg homodimer (NR concentration 270 nM)
Outline: as §1

[14] = test system: RXRa DBDmut IVT, anti-RXR (DBD mutation: RXRa K156A/R161A, NR concentration 90 nM)
Outline: as §1

[15] = test system: RXRa homodimer (NR concentration 180 nM)
Outline: as §1

[16] = test system: THRa:RXRa (NR concentration 90 nM, RXRa partner concentration 90 nM)
Outline: as §1

[17] = test system: THRa homodimer (NR concentration 90 nM)
Outline: as §1

[18] = test system: VDR homodimer (NR concentration 270 nM)
Outline: as §1

| Sequence | PBM binding z-score [1] | PBM binding z-score [2] | PBM binding z-score [3] | PBM binding z-score [4] | PBM binding z-score [5] | PBM binding z-score [6] | PBM binding z-score [7] | PBM binding z-score [8] | PBM binding z-score [9] | PBM binding z-score [10] | PBM binding z-score [11] | PBM binding z-score [12] | PBM binding z-score [13] | PBM binding z-score [14] | PBM binding z-score [15] | PBM binding z-score [16] | PBM binding z-score [17] | PBM binding z-score [18] |
| --- | --- | --- | --- | --- | --- | --- | --- | --- | --- | --- | --- | --- | --- | --- | --- | --- | --- | --- |
| ATATCTAGGTTAGCTGGGGTCATTCAGACTAGGC | 6.63 | 6.38 | 2.02 | 2.45 | 2.3 | 6.2 | 4.27 | 5.11 | 1.57 | 3.18 | 3.96 | 4.04 | 3.18 | 1.88 | 5.32 | 5.07 | 3.53 | 5.14 |
| TAGCCTACGTCATGGGCCAGTATACCACGCGAAC | -0.818 | -0.288 | -0.41 | -0.97 | -0.836 | -0.57 | -0.465 | -0.541 | -1.11 | -0.332 | -0.00941 | -0.29 | -0.1 | -0.76 | -0.0748 | -0.335 | -0.4 | -0.575 |
| ACTAGCTGGTCAGCTGAGGTCACACACAATTCGG | 0.832 | 1.83 | 0.106 | -0.428 | 2.22 | 5.58 | 1.11 | 4.93 | 0.527 | 3.69 | 4.27 | 4.27 | 4.18 | 0.848 | 4.03 | 5.12 | 4.71 | 3.25 |
| CGTCAAAGTTCATCTAAGGTAACGTAAAGCACGC | 0.47 | 1.89 | 0.673 | 1.11 | 3.01 | 5.51 | 5.77 | 3.97 | 1.85 | 4.78 | 4.35 | 5.77 | 6.43 | 5.14 | 4.66 | 5.26 | 2.52 | 5.45 |
| TAGGCTAGGTCATTGGGCCAGTATAGTACGCATC | 2.74 | 3.99 | 0.305 | 0.421 | 1.41 | 1.32 | -0.0794 | 1.9 | 0.178 | 3.79 | 2.94 | 3.67 | 4.61 | 1.54 | 2.5 | 2.54 | 0.641 | 1.09 |
| ACTTACGGGTCAACGAGGTAATAGCACGCGTATA | 3.55 | 4.22 | 1.27 | 1.43 | 2.86 | 3.81 | 0.484 | 4.62 | 0.585 | 4.15 | 3.07 | 5.4 | 5.19 | 2.15 | 6.11 | 4 | 0.859 | 1.79 |
| GCTAGTTGGTCACTAAAAGGTCACACACCGGTCG | 1.75 | 3.25 | -0.266 | -0.384 | 4.15 | 5.01 | 1.59 | 5.91 | 1.48 | 4.49 | 5.51 | 5.78 | 5.45 | 0.465 | 5.16 | 3.61 | 1.7 | 2.13 |
| GCTATTAGTTGAAAGGGCATCCGAATGATTCTCG | 0.6 | 0.576 | 0.336 | 0.482 | 1.17 | 0.67 | 0.374 | 1.21 | 0.477 | 1.65 | 1.52 | 1.04 | 0.981 | 1.01 | 1.15 | 0.356 | -0.145 | 0.425 |
| CCTCTGAGGACAGAAGGTCAGAGCTGTCCGCTTT | 0.612 | 0.36 | -0.397 | -1.71 | 1.53 | 1.95 | -0.313 | 2.59 | -0.25 | 3.44 | 3.74 | 3.76 | 3.58 | 1.08 | 2 | 3.4 | 1.58 | 0.647 |
| ACTAGCAGGCCCAGGGTCACTCAAGATTAGTCCG | -0.868 | 0.714 | -0.322 | -0.342 | 0.073 | 2.4 | 0.0496 | 2.75 | -0.377 | 2.27 | 2.58 | 2.39 | 2.01 | -0.284 | 2.78 | 2.73 | 1.17 | 1.14 |
| CGTCCAAGGTCAGAGAGGTAAGTGAATGCCGAGT | 2.46 | 2.1 | -0.583 | -0.788 | 1.67 | 2.89 | 1.46 | 3.24 | 0.288 | 4.67 | 3.27 | 4.7 | 5.39 | 2.67 | 3.85 | 3.5 | 1.8 | 1.71 |
| ATATGTCGGTTAGCTGGGGTCATTCAGACTAGGC | 1.3 | 2.25 | 0.889 | 0.777 | 1.85 | 5.49 | 3.48 | 5.05 | 0.853 | 2.62 | 3.58 | 3.65 | 2.68 | 1.59 | 5.28 | 4.56 | 3.31 | 4.56 |
| TCATATAGGTAAGCAGGTGAAAGTCCGTAAGTTA | 4.03 | 3.94 | 0.357 | 0.715 | 0.516 | 0.257 | 0.129 | 0.662 | 0.214 | 0.318 | 0.479 | 0.2 | -0.071 | 0.903 | 0.347 | 0.462 | 0.196 | -0.0581 |
| CAAACTAGGTCAACGGAAGGTCAAAGTCCGCATG | 8.48 | 8.61 | 4.8 | 2.05 | 7.1 | 5.74 | 2.3 | 7.48 | 2.65 | 5.04 | 5.37 | 8.1 | 6.98 | 2.17 | 5.99 | 4.24 | 2.34 | 3.65 |

Source: the supplement of paper PMC6555819
